Experimental data from the supplement of paper PMC4166925.
± gives the standard deviation of the averaged measurements. Over roughly 33,000 sequences, “E-score (dimensionless, -0.5 to 0.5)” has its median near -0.049; the highest 2% begin near 0.37. The sample holds the highest values, similar sequences and a random draw of the others, so the mix is not that of the screen.

test system: T1, PmTbr T-box DNA-binding domain (GST fusion); assay: PBM E-score of 8-mer (E-score (dimensionless, -0.5 to 0.5)); Tbr is Tbrain of the sea star Patiria miniata (Pm) or the sea urchin Strongylocentrotus purpuratus (Sp); higher = stronger binding preference; settings: the construct has about 5 more residues each side
T1 sequence: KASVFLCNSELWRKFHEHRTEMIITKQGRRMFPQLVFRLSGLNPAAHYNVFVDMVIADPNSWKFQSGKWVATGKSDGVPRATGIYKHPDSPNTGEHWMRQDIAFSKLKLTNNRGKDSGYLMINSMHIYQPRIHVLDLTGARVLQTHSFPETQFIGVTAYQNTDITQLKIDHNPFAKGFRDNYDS
Method in brief: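 Universal Agilent oligonucleotide arrays, made double-stranded by primer extension, were incubated with 200 nM GST-fused Tbr T-box DNA-binding domain in PBS (pH 7.5). The protein was expressed in BL21 E. coli at 20 °C and purified by glutathione affinity chromatography. After scanning and quantification, the Universal PBM Analysis Suite assigned an enrichment E-score to each ungapped 8-mer, averaged over duplicate arrays.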

Sequence | PBM E-score of 8-mer
CCGCATAG | -0.047 ± 0.042
TGTGCTAA | 0.346 ± 0.02
GAAGTGTA | 0.293 ± 0.028
AGTGTCAC | 0.449 ± 0.0029
GTGTGAGA | 0.4583 ± 0.0027
AGAGGGTA | -0.108 ± 0.023
CGTGTGAC | 0.4054 ± 0.0011
ACGTGAGG | 0.159 ± 0.04
ACACTTGG | 0.395 ± 0.0073
CGTGTTAC | 0.349 ± 0.015
AATTCGCG | 0.303 ± 0.035
TTAGTAAA | -0.0101 ± 0.081
GAGGGTGA | 0.279 ± 0.005
GTGTAGAA | 0.164 ± 0.051
ATTAGCAG | 0.129 ± 0.045
ATTTCCCG | -0.133 ± 0.0071
CGAGTGCA | -0.0272 ± 0.087
GCTCGCCC | -0.213 ± 0.052
GCTGTGAC | 0.208 ± 0.037

Sequence | PBM E-score of 8-mer
AGCTGTGG | 0.0136 ± 0.075
CACACGTA | 0.357 ± 0.0053
GCGTGAAA | 0.4552 ± 0.0024
TAACACCA | 0.451 ± 0.0075
ATGTCACC | 0.385 ± 0.015
CCCAAGTA | -0.0284 ± 0.033
AGTGCCAA | 0.3809 ± 0.0024
CACCTATG | 0.429 ± 0.011
ACTCTTAT | -0.0869 ± 0.047
CGTGTTGA | 0.295 ± 0.028
ATGAGAAC | -0.0696 ± 0.046
CTCACCAA | 0.211 ± 0.042
CGGTGGCA | 0.147 ± 0.031
GGGGGTGA | 0.2941 ± 0.0011
ACCACTCC | 0.0476 ± 0.03
CAAATGTC | 0.0249 ± 0.12
GGTTCATA | 0.0267 ± 0.028
ATGGTGGC | 0.271 ± 0.056
AGTGACAG | 0.357 ± 0.0084

Sequence | PBM E-score of 8-mer
ACGGCTCT | -0.15 ± 0.033
ACCACCTA | 0.205 ± 0.0085
AATGTTCC | -0.191 ± 0.0029
CTCAAATA | -0.321 ± 0.072
CTCGAGGC | -0.039 ± 0.098
CGGTCAAC | -0.0198 ± 0.048
ACACCCCT | 0.4 ± 0.027
CTCGTCCC | -0.303 ± 0.016
AATGACAT | -0.101 ± 0.054
GGGTAGGA | -0.205 ± 0.052
AAACCTAG | 0.113 ± 0.032
CGGAAAAA | -0.0583 ± 0.12
ATTCACGC | 0.4258 ± 0.0014
ACGTGTCA | 0.4563 ± 0.0033
GGTGAACA | 0.00576 ± 0.0094
GGTTCACA | 0.372 ± 0.0038
GCTGACAA | 0.2795 ± 0.00061
CCTCCACA | 0.233 ± 0.021
ATAGGTAC | -0.105 ± 0.041
